# Test results published in PubChem BioAssay AID1159580 (chemical genetic matrix, 2015).
# Hit rate of the full screen: of about 5,500 compounds, about 2,000 (36%) were called active. Roughly 18% stayed inconclusive and do not appear here. The list shows a part of the results. Values without a mark were called inactive. Cut-off read from the data, not from the text of the source: active = normalized growth mostly below about 0.91 (no sharp cut-off); inconclusive = no clear call, values can overlap the other calls; inactive = mostly above about 0.92.
# Assay: chemical genetic growth profiling, strain panel (AID 1159580);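 note: tested at 20 µM; growth read once vehicle control cultures reached saturation at 30 °C; 1 = growth at the plate median or of vehicle wells; lower values mean less growth of the strain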
# Conditions: growth OD
# [1] = S. cerevisiae deletion strains, locus YCL061C, strain MRC1, active compounds read low
# [2] = S. cerevisiae deletion strains, locus YHR030C, strain SLT2, active compounds read low
# [3] = S. cerevisiae deletion strains, locus YJL187C, strain SWE1, active compounds read low
smiles,measurement,setting,value
O=C(O)CCCN1C(=O)c2cccc3cccc(c23)C1=O,normalized growth,"S. cerevisiae deletion strains, locus YAL021C, strain ccr4, active compounds read low",0.983
same,normalized growth,"S. cerevisiae deletion strains, locus YAL026C, strain drs2, active compounds read low",1.02
same,normalized growth,"S. cerevisiae deletion strains, locus YAL030W, strain snc1, active compounds read low",1.01
same,normalized growth,"S. cerevisiae deletion strains, locus YBL061C, strain skt5, active compounds read low",1.01
same,normalized growth,"S. cerevisiae deletion strains, locus YBR009C, strain hhf1, active compounds read low",1.02
same,normalized growth,"S. cerevisiae deletion strains, locus YBR023C, strain chs3, active compounds read low",1.01
same,normalized growth,"S. cerevisiae deletion strains, locus YBR171W, strain sec66, active compounds read low",1.01
same,normalized growth,"S. cerevisiae deletion strains, locus YBR231C, strain swc5, active compounds read low",1.01
same,normalized growth,"S. cerevisiae deletion strains, locus YBR279W, strain paf1, active compounds read low",1.01
same,normalized growth,"S. cerevisiae deletion strains, locus YCL011C, strain gbp2, active compounds read low",1.02
same,normalized growth,"S. cerevisiae deletion strains, locus YCL016C, strain dcc1, active compounds read low",1.02
same,normalized growth,[1],1.02
same,normalized growth,"S. cerevisiae deletion strains, locus YCL069W, strain vba3, active compounds read low",1.02
same,normalized growth,"S. cerevisiae deletion strains, locus YCR088W, strain abp1, active compounds read low",1.02
same,normalized growth,"S. cerevisiae deletion strains, locus YDL005C, strain med2, active compounds read low",1
same,normalized growth,"S. cerevisiae deletion strains, locus YDL040C, strain nat1, active compounds read low",1
same,normalized growth,"S. cerevisiae deletion strains, locus YDR001C, strain nth1, active compounds read low",1.01
same,normalized growth,"S. cerevisiae deletion strains, locus YDR069C, strain doa4, active compounds read low",1.02
same,normalized growth,"S. cerevisiae deletion strains, locus YDR137W, strain rgp1, active compounds read low",1.01
same,normalized growth,"S. cerevisiae deletion strains, locus YDR159W, strain sac3, active compounds read low",1.01
same,normalized growth,"S. cerevisiae deletion strains, locus YDR195W, strain ref2",1.05
same,normalized growth,"S. cerevisiae deletion strains, locus YDR297W, strain sur2, active compounds read low",1.01
same,normalized growth,"S. cerevisiae deletion strains, locus YDR334W, strain swr1, active compounds read low",1.02
same,normalized growth,"S. cerevisiae deletion strains, locus YDR335W, strain msn5, active compounds read low",1.01
same,normalized growth,"S. cerevisiae deletion strains, locus YDR392W, strain spt3, active compounds read low",0.882
same,normalized growth,"S. cerevisiae deletion strains, locus YEL003W, strain gim4, active compounds read low",1.01
same,normalized growth,"S. cerevisiae deletion strains, locus YEL037C, strain rad23, active compounds read low",1.01
same,normalized growth,"S. cerevisiae deletion strains, locus YEL061C, strain CIN8 (second series), active compounds read low",1.01
same,normalized growth,"S. cerevisiae deletion strains, locus YER015W, strain faa2, active compounds read low",1.01
same,normalized growth,"S. cerevisiae deletion strains, locus YER016W, strain bim1, active compounds read low",1.02
same,normalized growth,"S. cerevisiae deletion strains, locus YER111C, strain swi4, active compounds read low",1.01
same,normalized growth,"S. cerevisiae deletion strains, locus YER155C, strain BEM2 (second series), active compounds read low",1
same,normalized growth,"S. cerevisiae deletion strains, locus YFR010W, strain ubp6, active compounds read low",1.01
same,normalized growth,"S. cerevisiae deletion strains, locus YGL167C, strain pmr1, active compounds read low",1.01
same,normalized growth,"S. cerevisiae deletion strains, locus YGL173C, strain kem1, active compounds read low",1.02
same,normalized growth,"S. cerevisiae deletion strains, locus YGL227W, strain vid30, active compounds read low",1.02
same,normalized growth,"S. cerevisiae deletion strains, locus YGL240W, strain doc1, active compounds read low",1
same,normalized growth,"S. cerevisiae deletion strains, locus YGL253W, strain hxk2, active compounds read low",1.02
same,normalized growth,"S. cerevisiae deletion strains, locus YHR013C, strain ard1, active compounds read low",0.97
same,normalized growth,"S. cerevisiae deletion strains, locus YHR027C, strain rpn1, active compounds read low",1.02
same,normalized growth,[2],1
same,normalized growth,"S. cerevisiae deletion strains, locus YHR079C, strain IRE1, active compounds read low",0.998
same,normalized growth,"S. cerevisiae deletion strains, locus YHR142W, strain chs7, active compounds read low",0.991
same,normalized growth,"S. cerevisiae deletion strains, locus YJL092W, strain hpr5, active compounds read low",1.01
same,normalized growth,"S. cerevisiae deletion strains, locus YJL095W, strain BCK1 (second series), active compounds read low",1.01
same,normalized growth,"S. cerevisiae deletion strains, locus YJL095W, strain BCK1, active compounds read low",0.998
same,normalized growth,"S. cerevisiae deletion strains, locus YJL115W, strain asf1, active compounds read low",1.02
same,normalized growth,"S. cerevisiae deletion strains, locus YJL129C, strain trk1, active compounds read low",1.02
same,normalized growth,"S. cerevisiae deletion strains, locus YJL154C, strain vps35, active compounds read low",1.01
same,normalized growth,"S. cerevisiae deletion strains, locus YJL164C, strain tpk1, active compounds read low",0.992
same,normalized growth,"S. cerevisiae deletion strains, locus YJL166W, strain qcr8, active compounds read low",1.01
same,normalized growth,[3],1.01
same,normalized growth,"S. cerevisiae deletion strains, locus YJR066W, strain TOR1, active compounds read low",0.963
same,normalized growth,"S. cerevisiae deletion strains, locus YKL160W, strain elf1, active compounds read low",0.988
same,normalized growth,"S. cerevisiae deletion strains, locus YKR026C, strain gcn3, active compounds read low",1.02
same,normalized growth,"S. cerevisiae deletion strains, locus YKR091W, strain srl3, active compounds read low",1.01
same,normalized growth,"S. cerevisiae deletion strains, locus YLL001W, strain dnm1, active compounds read low",1.03
same,normalized growth,"S. cerevisiae deletion strains, locus YLL026W, active compounds read low",1.01
same,normalized growth,"S. cerevisiae deletion strains, locus YLL041C, strain sdh2, active compounds read low",1.01
same,normalized growth,"S. cerevisiae deletion strains, locus YLR027C, strain aat2, active compounds read low",1.01
same,normalized growth,"S. cerevisiae deletion strains, locus YLR113W, strain HOG1, active compounds read low",1.03
same,normalized growth,"S. cerevisiae deletion strains, locus YLR221C, strain rsa3, active compounds read low",0.996
same,normalized growth,"S. cerevisiae deletion strains, locus YLR258W, strain gsy2, active compounds read low",1.02
same,normalized growth,"S. cerevisiae deletion strains, locus YLR262C, strain YPT6 (second series), active compounds read low",0.983
same,normalized growth,"S. cerevisiae deletion strains, locus YLR320W, strain mms22, active compounds read low",0.986
same,normalized growth,"S. cerevisiae deletion strains, locus YLR342W, strain FKS1, active compounds read low",1.02
same,normalized growth,"S. cerevisiae deletion strains, locus YLR357W, strain rsc2, active compounds read low",1.04
same,normalized growth,"S. cerevisiae deletion strains, locus YLR370C, strain arc18, active compounds read low",1.02
same,normalized growth,"S. cerevisiae deletion strains, locus YLR384C, strain iki3, active compounds read low",1.01
same,normalized growth,"S. cerevisiae deletion strains, locus YML120C, strain ndi1, active compounds read low",1
same,normalized growth,"S. cerevisiae deletion strains, locus YMR058W, strain fet3, active compounds read low",1.02
same,normalized growth,"S. cerevisiae deletion strains, locus YMR125W, strain sto1, active compounds read low",1.03
same,normalized growth,"S. cerevisiae deletion strains, locus YMR129W, active compounds read low",1.02
same,normalized growth,"S. cerevisiae deletion strains, locus YMR205C, strain PFK2, active compounds read low",1.03
same,normalized growth,"S. cerevisiae deletion strains, locus YMR231W, strain pep5, active compounds read low",1.01
same,normalized growth,"S. cerevisiae deletion strains, locus YNL071W, strain lat1, active compounds read low",0.994
same,normalized growth,"S. cerevisiae deletion strains, locus YNL183C, strain NPR1, active compounds read low",0.931
same,normalized growth,"S. cerevisiae deletion strains, locus YNL209W, strain ssb2, active compounds read low",1.01
same,normalized growth,"S. cerevisiae deletion strains, locus YNL248C, strain rpa49, active compounds read low",0.98
same,normalized growth,"S. cerevisiae deletion strains, locus YNL322C, strain KRE1 (second series), active compounds read low",1.02
same,normalized growth,"S. cerevisiae deletion strains, locus YNR049C, strain mso1, active compounds read low",1.01
same,normalized growth,"S. cerevisiae deletion strains, locus YOR001W, strain rrp6, active compounds read low",0.976
same,normalized growth,"S. cerevisiae deletion strains, locus YOR070C, strain gyp1, active compounds read low",1.01
same,normalized growth,"S. cerevisiae deletion strains, locus YOR080W, strain dia2, active compounds read low",1.02
same,normalized growth,"S. cerevisiae deletion strains, locus YOR083W, strain WHI5, active compounds read low",0.995
same,normalized growth,"S. cerevisiae deletion strains, locus YOR106W, strain vam3, active compounds read low",1.01
same,normalized growth,"S. cerevisiae deletion strains, locus YOR231W, strain MKK1, active compounds read low",1.02
same,normalized growth,"S. cerevisiae deletion strains, locus YOR265W, strain rbl2, active compounds read low",1.01
same,normalized growth,"S. cerevisiae deletion strains, locus YOR270C, strain vph1, active compounds read low",0.999
same,normalized growth,"S. cerevisiae deletion strains, locus YOR290C, strain snf2, active compounds read low",1
same,normalized growth,"S. cerevisiae deletion strains, locus YPL051W, strain arl3, active compounds read low",0.982
same,normalized growth,"S. cerevisiae deletion strains, locus YPL078C, strain atp4, active compounds read low",0.997
same,normalized growth,"S. cerevisiae deletion strains, locus YPL106C, strain sse1, active compounds read low",1.01
same,normalized growth,"S. cerevisiae deletion strains, locus YPL240C, strain hsp82, active compounds read low",1.02
same,normalized growth,"S. cerevisiae deletion strains, locus YPL256C, strain CLN2, active compounds read low",1.03
c1ccc2c(c1)-c1cccc3cccc-2c13,normalized growth,"S. cerevisiae deletion strains, locus YAL013W, strain DEP1, active compounds read low",0.897 (active)
same,normalized growth,"S. cerevisiae deletion strains, locus YBR229C, strain ROT2, active compounds read low",0.873 (active)
same,normalized growth,[1],0.876 (active)
same,normalized growth,"S. cerevisiae deletion strains, locus YDL101C, strain DUN1, active compounds read low",0.929
same,normalized growth,"S. cerevisiae deletion strains, locus YDL134C, strain PPH21, active compounds read low",0.873 (active)
same,normalized growth,"S. cerevisiae deletion strains, locus YDR150W, strain NUM1, active compounds read low",0.911
same,normalized growth,"S. cerevisiae deletion strains, locus YEL061C, strain CIN8, active compounds read low",0.787 (active)
same,normalized growth,"S. cerevisiae deletion strains, locus YGR078C, strain PAC10, active compounds read low",0.855 (active)
same,normalized growth,[2],0.34 (active)
same,normalized growth,"S. cerevisiae deletion strains, locus YHR087W, strain rtc3, active compounds read low",0.826 (active)
same,normalized growth,[3],0.939
same,normalized growth,"S. cerevisiae deletion strains, locus YJR043C, strain POL32, active compounds read low",0.929
same,normalized growth,"S. cerevisiae deletion strains, locus YJR075W, strain HOC1, active compounds read low",0.771 (active)
same,normalized growth,"S. cerevisiae deletion strains, locus YKL190W, strain CNB1, active compounds read low",0.767 (active)
same,normalized growth,"S. cerevisiae deletion strains, locus YLR039C, strain RIC1, active compounds read low",0.363 (active)
same,normalized growth,"S. cerevisiae deletion strains, locus YLR058C, strain SHM2 (second series), active compounds read low",0.923 (active)
same,normalized growth,"S. cerevisiae deletion strains, locus YLR085C, strain ARP6, active compounds read low",0.318 (active)
same,normalized growth,"S. cerevisiae deletion strains, locus YLR262C, strain YPT6, active compounds read low",0.313 (active)
same,normalized growth,"S. cerevisiae deletion strains, locus YML094W, strain GIM5, active compounds read low",0.757 (active)
same,normalized growth,"S. cerevisiae deletion strains, locus YMR219W, strain ESC1, active compounds read low",0.949
same,normalized growth,"S. cerevisiae deletion strains, locus YMR263W, strain SAP30, active compounds read low",0.916
same,normalized growth,"S. cerevisiae deletion strains, locus YMR307W, strain GAS1, active compounds read low",0.428 (active)
same,normalized growth,"S. cerevisiae deletion strains, locus YNL153C, strain GIM3, active compounds read low",0.906 (active)
same,normalized growth,"S. cerevisiae deletion strains, locus YNL298W, strain CLA4 (second series), active compounds read low",0.694 (active)
same,normalized growth,"S. cerevisiae deletion strains, locus YNL322C, strain KRE1, active compounds read low",0.932 (active)
same,normalized growth,"S. cerevisiae deletion strains, locus YNR030W, strain Alg12, active compounds read low",0.721 (active)
same,normalized growth,"S. cerevisiae deletion strains, locus YOL006C, strain TOP1, active compounds read low",0.764
same,normalized growth,"S. cerevisiae deletion strains, locus YPL055C, strain LGE1, active compounds read low",0.666 (active)
same,normalized growth,"S. cerevisiae deletion strains, locus YPL241C, strain CIN2, active compounds read low",0.648 (active)
same,normalized growth,"S. cerevisiae deletion strains, locus YPR135W, strain CTF4, active compounds read low",0.483 (active)
same,normalized growth,"S. cerevisiae strains, strain wild type, active compounds read low",0.863 (active)
